PubChem BioAssay (NCI)
This is part of a sample that, as a whole, favours compounds with a hit. Of some 83,000 tested, about 20% had one in any assay.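 For each line, cells grew in 96-well plates with the test compound present at a single concentration for 48 hours.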 The source made the active and inactive calls. Rule for the calls: active = growth percent below 10; inactive = the rest.

Columns and labels:
Assay in all cases: NCI-60 one-dose screen, 48 h (100 = growth as untreated, 0 = no growth, -100 = all killed)
Details in all cases: 10 µM
DU-145 prostate = test system: DU-145 prostate
K-562 leukemia = test system: K-562 leukemia
MALME-3M melanoma = test system: MALME-3M melanoma
MDA-MB-231 breast = test system: MDA-MB-231 breast
SF-268 CNS = test system: SF-268 CNS
SF-295 CNS = test system: SF-295 CNS
SF-539 CNS = test system: SF-539 CNS
UACC-257 melanoma = test system: UACC-257 melanoma
M14 melanoma = test system: M14 melanoma
RXF 393 renal = test system: RXF 393 renal

Measured: growth

CN1C/C(=C\c2ccc(O)cc2O)c2[o+]c3cc(O)ccc3cc2C1
inactive: DU-145 prostate 78.7% | K-562 leukemia 34.9% | MALME-3M melanoma 26.5% | MDA-MB-231 breast 14.2% | SF-268 CNS 70% | SF-295 CNS 92.5% | UACC-257 melanoma 58.5% | M14 melanoma 55.2%
active: SF-539 CNS -8.51%

Cc1ccc(/C=C/C(=O)c2ccc(S(=O)(=O)NCCNc3nc(Nc4ccc(F)cc4)nc(N(C)C)n3)cc2)cc1
inactive: DU-145 prostate 30% | K-562 leukemia 12.2% | MALME-3M melanoma 69.1% | MDA-MB-231 breast 38.6% | SF-268 CNS 34.6% | SF-295 CNS 37.7% | SF-539 CNS 41.6% | UACC-257 melanoma 61.2% | M14 melanoma 14.6%

COc1ccc(Nc2nc(N)n(Cc3cccc(Br)c3)n2)cc1
inactive: DU-145 prostate 22.6% | SF-268 CNS 16%
active: K-562 leukemia 7.86% | MALME-3M melanoma -25% | MDA-MB-231 breast -5.79% | SF-295 CNS 4.42% | SF-539 CNS -3.08% | UACC-257 melanoma 6.73% | M14 melanoma 0.65%

COc1ccccc1C(=O)NNC(=O)CSc1nc2c(c(=O)[nH]1)CCCC2
inactive: DU-145 prostate 104% | K-562 leukemia 100% | MALME-3M melanoma 95.6% | MDA-MB-231 breast 86.3% | SF-268 CNS 101% | SF-295 CNS 99.2% | SF-539 CNS 101% | UACC-257 melanoma 107% | M14 melanoma 101%

O=S(=O)(Nc1ncccn1)c1ccc(-n2c(-c3ccc(Br)cc3)nc(-c3ccccc3)c2-c2ccccc2)cc1
active: SF-295 CNS 8.26%
inactive: DU-145 prostate 58.3% | K-562 leukemia 44% | MALME-3M melanoma 74.6% | MDA-MB-231 breast 51.3% | SF-268 CNS 32.5% | SF-539 CNS 55.8% | UACC-257 melanoma 59.4% | M14 melanoma 38.4%

COc1cc(/C=C/C(=O)c2ccc(F)cc2)ccc1Oc1nc(Nc2ccc(F)cc2)nc(N(C)C)n1
inactive: DU-145 prostate 78.4% | K-562 leukemia 25.7% | MALME-3M melanoma 84.4% | MDA-MB-231 breast 59.4% | SF-268 CNS 54.8% | SF-295 CNS 53.1% | SF-539 CNS 77.5% | UACC-257 melanoma 47.7% | M14 melanoma 68.6%

CN1CCCN(Cc2ccc(C(=O)Nc3cccc(Nc4ccc5c(O)cccc5n4)c3)cc2C(F)(F)F)CC1
active: DU-145 prostate -44.5% | MALME-3M melanoma -95.9% | MDA-MB-231 breast -75.6% | SF-268 CNS -55.6% | SF-295 CNS -91% | SF-539 CNS -98.3% | UACC-257 melanoma -81.3% | M14 melanoma -84.7%
inactive: K-562 leukemia 11.5%

COc1ccc(-c2ccc(SCC(=O)Nc3ccc(C#N)cc3)nn2)cc1
inactive: DU-145 prostate 105% | K-562 leukemia 90% | MALME-3M melanoma 78.6% | MDA-MB-231 breast 85.4% | SF-268 CNS 99.1% | SF-295 CNS 81.3% | SF-539 CNS 71% | UACC-257 melanoma 98.9% | M14 melanoma 93%

Nc1nc(Nc2ccc(Cl)cc2)n(Cc2cccc(Br)c2)n1
active: K-562 leukemia 7.99% | MALME-3M melanoma -53.2% | MDA-MB-231 breast -68.7% | SF-268 CNS -27.4% | SF-295 CNS -63.2% | SF-539 CNS -86.6% | UACC-257 melanoma -15.6% | M14 melanoma -48.8%
inactive: DU-145 prostate 12.1%

Cn1cc(/C=N/Nc2ccnc3cc(Cl)ccc23)c2ccccc21
active: DU-145 prostate -92.7% | K-562 leukemia 2.82% | MALME-3M melanoma -82.1% | MDA-MB-231 breast -90.4% | SF-268 CNS -73.9% | SF-295 CNS -93.9% | SF-539 CNS -92% | UACC-257 melanoma -71% | M14 melanoma -66.9%

N#Cc1ccc(-c2nn(-c3ccc(C(=O)O)cc3)cc2CNc2cccc(Br)c2)cc1
inactive: DU-145 prostate 76.8% | K-562 leukemia 46.3% | MALME-3M melanoma 95.6% | MDA-MB-231 breast 89.4% | SF-268 CNS 51.7% | SF-295 CNS 42.5% | SF-539 CNS 38.6% | UACC-257 melanoma 65.7% | M14 melanoma 37.2%

O=C1CCC(N2Cc3c(NCc4ccc(-c5ccccc5)cc4)cccc3C2=O)C(=O)N1 (centres undefined)
inactive: DU-145 prostate 85% | K-562 leukemia 72.4% | MALME-3M melanoma 15.2% | MDA-MB-231 breast 22.2% | SF-268 CNS 68.1% | SF-295 CNS 81.9% | SF-539 CNS 58.4% | UACC-257 melanoma 103% | M14 melanoma 75.4%

Cc1ccc(C(=O)N/C(=C2/OCCN2C)[P+](c2ccccc2)(c2ccccc2)c2ccccc2)cc1
inactive: DU-145 prostate 84.9% | K-562 leukemia 50.4% | MALME-3M melanoma 63.6% | MDA-MB-231 breast 65.6% | SF-268 CNS 92.7% | SF-295 CNS 87.3% | SF-539 CNS 91.4% | UACC-257 melanoma 49.6% | M14 melanoma 82.9%

CN(CCO)c1oc(-c2ccccc2)nc1[P+](c1ccccc1)(c1ccccc1)c1ccccc1
active: DU-145 prostate 4.07% | K-562 leukemia 9.88% | MALME-3M melanoma -12% | MDA-MB-231 breast -6.83% | SF-295 CNS -13.8% | SF-539 CNS 8.12% | UACC-257 melanoma -3.98%
inactive: SF-268 CNS 11.4% | M14 melanoma 12.2%

COc1ccc(C2N(c3ccc(Br)cc3)N=C(C(C)=O)N2[C@H]2[C@H](OC(C)=O)O[C@H](COC(C)=O)[C@@H](OC(C)=O)[C@@H]2OC(C)=O)cc1 (some centres undefined)
inactive: DU-145 prostate 85.7% | K-562 leukemia 65% | MALME-3M melanoma 93.4% | MDA-MB-231 breast 72.1% | SF-268 CNS 74.9% | SF-295 CNS 64.1% | SF-539 CNS 80.7% | UACC-257 melanoma 89.9% | M14 melanoma 81.5%

CN1C(=O)N(C)C2SC(N/N=C/C=C/c3ccccc3)=NC21 (centres undefined)
inactive: DU-145 prostate 84.2% | K-562 leukemia 25.3% | MALME-3M melanoma 66.8% | MDA-MB-231 breast 82.4% | SF-268 CNS 75.2% | SF-295 CNS 72.7% | SF-539 CNS 75.7% | UACC-257 melanoma 83.1% | M14 melanoma 54.7%

N#C/C(=C\c1ccc(N(c2ccccc2)c2ccccc2)cc1)C(N)=O
active: UACC-257 melanoma -55.9%
inactive: DU-145 prostate 84.8% | K-562 leukemia 35.4% | MALME-3M melanoma 110% | MDA-MB-231 breast 89.3% | SF-268 CNS 102% | SF-295 CNS 23.5% | SF-539 CNS 97% | M14 melanoma 90.7%

CN1CCc2c(sc3ncnc(N/N=C/c4cn(-c5ccccc5)nc4-c4ccc(Cl)cc4)c23)C1
active: K-562 leukemia 9.51% | MDA-MB-231 breast 4.63% | SF-539 CNS 7.13% | UACC-257 melanoma 8.67%
inactive: DU-145 prostate 31.4% | MALME-3M melanoma 17.8% | SF-268 CNS 30.7% | SF-295 CNS 21.6% | M14 melanoma 16.6%

Cc1ccc(-c2cc(C(=O)N=Nc3c(O)[nH]c4ccc(Br)cc34)c3ccccc3n2)cc1
inactive: DU-145 prostate 85.8% | K-562 leukemia 17.8% | MALME-3M melanoma 80.2% | MDA-MB-231 breast 41.7% | SF-268 CNS 80.9% | SF-295 CNS 76.5% | SF-539 CNS 76% | UACC-257 melanoma 103% | M14 melanoma 75.6%

COc1ccc(CN2[C@H](C(=O)NCCCCCCC(=O)NO)Cc3c([nH]c4ccccc34)[C@H]2C2CC2)cc1
inactive: SF-268 CNS 14.5% | M14 melanoma 17.6%
active: DU-145 prostate 9.36% | K-562 leukemia 7.5% | MALME-3M melanoma 1.45% | MDA-MB-231 breast -23% | SF-295 CNS -58.8% | SF-539 CNS 2.87% | UACC-257 melanoma 9.9%

O=C1CCC(N2Cc3cc(CC(=O)Nc4ccc(N5CCCCC5)cc4)ccc3C2=O)C(=O)N1 (centres undefined)
inactive: DU-145 prostate 94.5% | K-562 leukemia 77.3% | SF-268 CNS 61.9% | SF-295 CNS 57.4% | SF-539 CNS 65.6% | UACC-257 melanoma 102% | M14 melanoma 39.4%
active: MALME-3M melanoma -25.4% | MDA-MB-231 breast 7.12%

COc1cc(Cn2c(C(F)(F)F)cc3c(Cl)ncnc32)ccn1
active: DU-145 prostate -100% | SF-268 CNS -11%
inactive: MALME-3M melanoma 71.2% | MDA-MB-231 breast 10.7% | RXF 393 renal 32.9% | SF-295 CNS 95% | SF-539 CNS 59.9% | UACC-257 melanoma 30.1%

O=C1Nc2ccc(Cl)cc2/C1=C/c1ccc(OCc2ccc(Br)cc2F)cc1
active: RXF 393 renal 1.46%
inactive: DU-145 prostate 41.1% | K-562 leukemia 40.7% | MALME-3M melanoma 19.2% | SF-268 CNS 20.3% | SF-295 CNS 22% | SF-539 CNS 33.3% | UACC-257 melanoma 65.2% | M14 melanoma 46.8%

Cn1c(O)c(N=Nc2nc(-c3cc4ccccc4oc3=O)cs2)c2cc(Br)ccc21
inactive: DU-145 prostate 101% | K-562 leukemia 100% | MALME-3M melanoma 49.8% | MDA-MB-231 breast 41.4% | SF-268 CNS 47.2% | SF-295 CNS 14.3% | UACC-257 melanoma 100% | M14 melanoma 88.7%
active: SF-539 CNS -6.85%

Cc1ccc(-c2cc(-c3cc4ccccc4nc3Cl)[nH]c(=O)n2)cc1
inactive: DU-145 prostate 14.2% | MALME-3M melanoma 38.5% | SF-295 CNS 16.2% | UACC-257 melanoma 47% | M14 melanoma 10.2%
active: K-562 leukemia 1.33% | RXF 393 renal -33.9% | SF-268 CNS 6.42% | SF-539 CNS -42.6%

Nc1nc(-c2ccccc2)cc(-c2cc3ccccc3nc2Cl)n1
inactive: DU-145 prostate 81.5% | K-562 leukemia 20% | MALME-3M melanoma 88.4% | RXF 393 renal 85.2% | SF-268 CNS 88.3% | SF-295 CNS 78.6% | SF-539 CNS 78.5% | UACC-257 melanoma 97.8% | M14 melanoma 84.2%

O=C1Nc2cc(Cl)ccc2/C1=C/c1ccc(OCc2ccc(Br)cc2F)cc1
active: DU-145 prostate -17.5% | K-562 leukemia 9.64% | MALME-3M melanoma -69.5% | RXF 393 renal -77.4% | SF-268 CNS -25.9% | SF-295 CNS -94.9% | SF-539 CNS -92% | UACC-257 melanoma -22.6% | M14 melanoma -45.1%

Cc1cccc2cc(-c3cc(-c4ccccc4)nc(=S)[nH]3)c(Cl)nc12
inactive: DU-145 prostate 104% | K-562 leukemia 38% | MALME-3M melanoma 61% | RXF 393 renal 78.9% | SF-268 CNS 112% | SF-295 CNS 64.7% | SF-539 CNS 82.1% | UACC-257 melanoma 77.8% | M14 melanoma 33.3%

Cc1ccc(C(C)C)cc1NC(=O)c1ccccc1N(C)C
inactive: DU-145 prostate 97.4% | MALME-3M melanoma 88.3% | MDA-MB-231 breast 91.1% | RXF 393 renal 85.2% | SF-268 CNS 95.8% | SF-295 CNS 83.8% | SF-539 CNS 96.9% | UACC-257 melanoma 86.5%
